Design in all cases: scale not given: direction of the effect not stated beside the values
Assay [1] has as its target Protein translocase subunit SecA (Escherichia coli (strain K12)) (UniProt P10408). Kind of assay: Assay to Identify E. coli SecA ATPase Inhibitors. The assay is classed as functional. The conditions noted are these: 30 µM.
Assay [2] concerns the target T1, Ubiquitin-activating enzyme e1, putative (Leishmania donovani (strain BPK282A1)) (UniProt E9BSI1).
T1 sequence (whole entry): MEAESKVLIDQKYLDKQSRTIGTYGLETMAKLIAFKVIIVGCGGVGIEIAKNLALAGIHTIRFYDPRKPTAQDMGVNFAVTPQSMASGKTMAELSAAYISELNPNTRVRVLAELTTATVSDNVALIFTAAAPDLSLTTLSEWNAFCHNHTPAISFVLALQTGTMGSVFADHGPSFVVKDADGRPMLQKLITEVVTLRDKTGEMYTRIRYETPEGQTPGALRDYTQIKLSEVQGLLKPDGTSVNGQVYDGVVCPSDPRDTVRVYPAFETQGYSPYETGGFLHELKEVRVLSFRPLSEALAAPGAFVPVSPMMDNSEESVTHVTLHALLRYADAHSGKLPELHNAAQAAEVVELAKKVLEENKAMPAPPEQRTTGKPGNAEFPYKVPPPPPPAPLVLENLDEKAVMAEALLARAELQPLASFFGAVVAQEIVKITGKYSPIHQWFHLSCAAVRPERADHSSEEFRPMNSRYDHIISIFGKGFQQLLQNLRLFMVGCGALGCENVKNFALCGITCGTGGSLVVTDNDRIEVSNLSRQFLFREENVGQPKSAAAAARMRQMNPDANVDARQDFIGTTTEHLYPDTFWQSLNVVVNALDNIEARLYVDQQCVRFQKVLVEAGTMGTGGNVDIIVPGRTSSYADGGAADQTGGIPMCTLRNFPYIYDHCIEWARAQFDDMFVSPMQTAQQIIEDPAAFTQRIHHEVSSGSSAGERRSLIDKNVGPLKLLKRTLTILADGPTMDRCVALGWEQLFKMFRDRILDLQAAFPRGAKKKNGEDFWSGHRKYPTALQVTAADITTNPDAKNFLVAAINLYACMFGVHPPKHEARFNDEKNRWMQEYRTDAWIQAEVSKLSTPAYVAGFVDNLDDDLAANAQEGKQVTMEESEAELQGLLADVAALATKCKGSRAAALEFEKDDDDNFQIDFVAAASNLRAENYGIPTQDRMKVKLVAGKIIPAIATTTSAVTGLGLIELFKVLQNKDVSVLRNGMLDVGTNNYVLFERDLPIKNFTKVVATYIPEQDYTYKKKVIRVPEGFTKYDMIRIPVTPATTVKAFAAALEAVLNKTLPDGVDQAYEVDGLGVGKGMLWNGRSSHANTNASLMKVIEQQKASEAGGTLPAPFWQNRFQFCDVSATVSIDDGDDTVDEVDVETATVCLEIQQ
Briefly: Leishmania donovani Ubiquitin Activating Enzyme (LdE1). In kind it is functional. The following applies: 30 µM.

Assay [3] deals with T2, Aspartate--tRNA(Asp/Asn) ligase (Mycobacterium tuberculosis (strain ATCC 25618 / H37Rv)) (UniProt P9WFW3).
T2 sequence (whole entry): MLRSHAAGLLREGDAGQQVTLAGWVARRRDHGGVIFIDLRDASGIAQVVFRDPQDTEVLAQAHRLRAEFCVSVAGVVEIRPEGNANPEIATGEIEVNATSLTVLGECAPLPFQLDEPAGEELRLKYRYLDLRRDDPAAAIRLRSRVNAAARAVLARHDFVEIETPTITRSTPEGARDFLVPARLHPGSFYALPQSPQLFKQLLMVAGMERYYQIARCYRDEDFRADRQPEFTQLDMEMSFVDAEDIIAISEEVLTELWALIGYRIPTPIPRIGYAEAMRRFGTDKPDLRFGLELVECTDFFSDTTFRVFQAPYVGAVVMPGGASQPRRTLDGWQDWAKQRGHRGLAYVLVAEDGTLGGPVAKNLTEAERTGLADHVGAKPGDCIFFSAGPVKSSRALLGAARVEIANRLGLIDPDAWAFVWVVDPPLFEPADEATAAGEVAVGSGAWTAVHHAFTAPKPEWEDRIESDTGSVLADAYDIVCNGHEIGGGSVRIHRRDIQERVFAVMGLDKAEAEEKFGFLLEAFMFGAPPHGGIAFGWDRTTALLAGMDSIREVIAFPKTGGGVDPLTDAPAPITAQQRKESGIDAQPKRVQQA
Briefly: Assay for Asp RNA synthetase-1 from Mycobacterium tuberculosis. The following applies: 30 µM. The assay is classed as functional.

For assay [4], the target named is AMP-activated protein kinase, AMPK (Homo sapiens) (UniProt P54646+O43741+P54619+Q9UGJ0+Q9Y478+Q13131+Q9UGI9). Kind of assay: AMP-dependent Kinase enzyme assay. An in vitro enzyme assay that detects ADP turnover that is directly proportional to AMPK activity. This uses naive AMPK that is activated during the assay with MK-8722. The assay is classed as functional. The conditions noted are these: 30 µM.

For assay [5], the target named is Sialic acid-binding Ig-like lectin 9 (Homo sapiens) (UniProt Q9Y336). Kind of assay: Hs-Siglec9 ALPHAscreen SOP 20170721. The conditions noted are these: 10 µM. (In general: In Alpha technology, singlet oxygen from a donor bead excites a nearby acceptor bead.)
A further assay concerns Trypanosoma cruzi. Kind of assay: Trypanosoma cruzi phosphomannomutase and mannose-1-phosphate guanylyltransferase assay. In kind it is functional. The conditions noted are these: 10 µM.
For assay [6], the target named is T3, Arginase-2, mitochondrial (Homo sapiens) (UniProt P78540).
T3 sequence (whole entry): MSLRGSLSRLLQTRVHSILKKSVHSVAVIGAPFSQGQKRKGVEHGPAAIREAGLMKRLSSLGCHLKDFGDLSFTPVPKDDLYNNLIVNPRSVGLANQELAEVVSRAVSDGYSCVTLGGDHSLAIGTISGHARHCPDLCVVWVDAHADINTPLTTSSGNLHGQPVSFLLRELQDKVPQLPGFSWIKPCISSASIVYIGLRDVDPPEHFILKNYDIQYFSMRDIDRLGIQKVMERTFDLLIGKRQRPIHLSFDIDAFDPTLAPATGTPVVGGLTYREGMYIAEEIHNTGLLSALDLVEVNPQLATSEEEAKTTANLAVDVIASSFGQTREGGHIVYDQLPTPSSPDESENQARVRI
Briefly: in vitro enzyme assay to detect the production of urea directly proportional to the activity of Arginase II. Further: in the data most compounds retested in dose-response had high values. In kind it is functional. The following applies: 33.3 µM.

Assay [7] addresses T4, Proteasome subunit beta (Trypanosoma cruzi) (UniProt O96673).
T4 sequence (whole entry): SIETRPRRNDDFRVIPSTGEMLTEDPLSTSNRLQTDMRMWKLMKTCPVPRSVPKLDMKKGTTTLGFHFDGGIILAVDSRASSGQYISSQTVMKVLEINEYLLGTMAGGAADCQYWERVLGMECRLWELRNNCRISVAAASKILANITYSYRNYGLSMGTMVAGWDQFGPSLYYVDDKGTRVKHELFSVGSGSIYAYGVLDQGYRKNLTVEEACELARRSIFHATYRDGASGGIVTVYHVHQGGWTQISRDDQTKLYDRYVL
Briefly: Trypanosoma cruzi proteasome chymotrypsin-like activity (TcProtChymo) assay. Further: in the data most compounds retested in dose-response had high values. The assay is classed as functional. The following applies: 9.37 µM.

The next assay deals with N/A. Briefly: Trypanosoma cruzi proteasome luciferase counter-screen. In kind it is functional. The conditions noted are these: 9.37 µM.
A further assay is filed under the species Homo sapiens. Briefly: To identify inhibition of the IFN signalling (Jak-Stat) pathway via expression of an eGFP reporter gene under the control of an IFN-stimulated response element (ISRE) containing MxA promoter. The assay is classed as functional. The following applies: 30 µM.
Assay [8] concerns the target Shiga toxin 2 (Escherichia coli O157:H7) (UniProt P09385+P09386). Kind of assay: E. coli 0.157:H7 Shiga Toxin SOP - stx2 screening assay. In kind it is functional. The conditions noted are these: 30 µM.
For assay [9], the target named is T5, Tyrosyl-tRNA synthetase, putative (Trypanosoma cruzi (strain CL Brener)) (UniProt Q4DSP6).
T5 sequence (whole entry): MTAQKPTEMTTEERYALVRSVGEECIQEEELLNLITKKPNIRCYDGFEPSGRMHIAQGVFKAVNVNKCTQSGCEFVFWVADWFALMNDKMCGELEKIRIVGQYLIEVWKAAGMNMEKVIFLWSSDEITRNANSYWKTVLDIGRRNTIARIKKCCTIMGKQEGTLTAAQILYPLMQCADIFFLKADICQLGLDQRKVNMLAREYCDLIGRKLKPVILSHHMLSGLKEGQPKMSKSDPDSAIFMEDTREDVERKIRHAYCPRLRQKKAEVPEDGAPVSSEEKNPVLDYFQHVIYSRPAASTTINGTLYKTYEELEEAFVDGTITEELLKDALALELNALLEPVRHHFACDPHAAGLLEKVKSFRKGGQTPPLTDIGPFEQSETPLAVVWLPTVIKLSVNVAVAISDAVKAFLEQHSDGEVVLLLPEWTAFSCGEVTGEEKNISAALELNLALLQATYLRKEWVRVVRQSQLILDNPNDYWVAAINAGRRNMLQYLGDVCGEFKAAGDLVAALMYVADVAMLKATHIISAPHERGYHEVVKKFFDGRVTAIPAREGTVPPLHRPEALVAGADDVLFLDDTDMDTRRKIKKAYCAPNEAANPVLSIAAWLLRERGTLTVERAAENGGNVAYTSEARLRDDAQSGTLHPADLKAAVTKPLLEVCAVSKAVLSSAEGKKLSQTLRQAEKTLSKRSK
Kind of assay: Trypanosoma cruzi tyrosyl tRNA synthetase (TcYRS) _High Tyrosine SOP. Further: in the data most compounds retested in dose-response had high values. In kind it is functional. The following applies: 30 µM.

In assay [10] the target is T5, Tyrosyl-tRNA synthetase, putative (Trypanosoma cruzi (strain CL Brener)). Kind of assay: Trypanosoma cruzi tyrosyl tRNA synthetase (TcYRS) SOP. In kind it is functional. The following applies: 30 µM.
In assay [11] the target is Chromo domain-containing protein 1 (Saccharomyces cerevisiae (strain ATCC 204508 / S288c) (Baker's yeast)) (UniProt P32657). Kind of assay: ScCHD-1 Enzyme Inhibition Assay. Further: in the data most compounds retested in dose-response had high values. The following applies: 30 µM. In kind it is functional.

Where “and” joins values, the source holds several entries; their conditions need not be identical. Equal entries are not always repeated. For some assays here: Potency and affinity values are given separately.

Chromo domain-containing protein 1 (Saccharomyces cerevisiae (strain ATCC 204508 / S288c) (Baker's yeast)), sequence (P32657 whole entry, the tested form may be a part): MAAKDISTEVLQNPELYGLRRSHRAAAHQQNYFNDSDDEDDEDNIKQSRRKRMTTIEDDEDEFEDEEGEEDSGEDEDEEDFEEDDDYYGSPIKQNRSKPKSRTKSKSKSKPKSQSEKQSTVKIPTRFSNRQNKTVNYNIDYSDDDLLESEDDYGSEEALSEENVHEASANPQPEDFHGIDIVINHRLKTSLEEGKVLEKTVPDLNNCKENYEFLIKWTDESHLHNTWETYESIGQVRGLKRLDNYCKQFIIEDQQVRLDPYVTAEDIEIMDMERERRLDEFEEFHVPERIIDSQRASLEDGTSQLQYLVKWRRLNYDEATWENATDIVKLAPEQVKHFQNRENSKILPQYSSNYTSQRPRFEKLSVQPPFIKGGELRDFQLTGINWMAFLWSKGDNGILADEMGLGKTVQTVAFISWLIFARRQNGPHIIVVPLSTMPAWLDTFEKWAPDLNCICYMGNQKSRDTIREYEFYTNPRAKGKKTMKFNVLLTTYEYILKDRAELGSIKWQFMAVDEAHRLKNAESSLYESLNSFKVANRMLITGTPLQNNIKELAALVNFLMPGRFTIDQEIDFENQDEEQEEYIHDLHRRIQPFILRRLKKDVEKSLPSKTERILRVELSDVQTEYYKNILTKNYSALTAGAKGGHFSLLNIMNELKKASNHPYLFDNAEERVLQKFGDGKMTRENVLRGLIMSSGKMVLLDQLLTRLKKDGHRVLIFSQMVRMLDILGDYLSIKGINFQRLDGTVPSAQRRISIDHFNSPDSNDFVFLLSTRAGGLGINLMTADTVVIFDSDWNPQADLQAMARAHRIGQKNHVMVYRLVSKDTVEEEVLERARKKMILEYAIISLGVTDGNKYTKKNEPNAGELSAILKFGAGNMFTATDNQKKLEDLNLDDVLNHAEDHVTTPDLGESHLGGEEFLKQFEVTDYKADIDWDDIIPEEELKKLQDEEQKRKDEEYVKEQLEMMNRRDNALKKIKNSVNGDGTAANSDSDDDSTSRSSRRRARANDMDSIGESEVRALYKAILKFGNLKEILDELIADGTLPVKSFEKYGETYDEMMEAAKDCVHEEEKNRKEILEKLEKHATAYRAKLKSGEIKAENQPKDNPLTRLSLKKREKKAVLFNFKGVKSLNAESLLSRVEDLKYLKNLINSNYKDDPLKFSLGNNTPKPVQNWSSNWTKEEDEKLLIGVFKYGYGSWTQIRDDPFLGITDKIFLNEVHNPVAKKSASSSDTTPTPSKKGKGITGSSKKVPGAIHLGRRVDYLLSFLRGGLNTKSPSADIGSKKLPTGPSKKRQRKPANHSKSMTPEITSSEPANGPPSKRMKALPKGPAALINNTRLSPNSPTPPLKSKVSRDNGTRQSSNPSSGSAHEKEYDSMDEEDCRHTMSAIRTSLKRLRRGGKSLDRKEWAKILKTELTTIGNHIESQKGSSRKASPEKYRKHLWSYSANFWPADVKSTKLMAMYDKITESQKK
Protein translocase subunit SecA (Escherichia coli (strain K12)), sequence (P10408 whole entry): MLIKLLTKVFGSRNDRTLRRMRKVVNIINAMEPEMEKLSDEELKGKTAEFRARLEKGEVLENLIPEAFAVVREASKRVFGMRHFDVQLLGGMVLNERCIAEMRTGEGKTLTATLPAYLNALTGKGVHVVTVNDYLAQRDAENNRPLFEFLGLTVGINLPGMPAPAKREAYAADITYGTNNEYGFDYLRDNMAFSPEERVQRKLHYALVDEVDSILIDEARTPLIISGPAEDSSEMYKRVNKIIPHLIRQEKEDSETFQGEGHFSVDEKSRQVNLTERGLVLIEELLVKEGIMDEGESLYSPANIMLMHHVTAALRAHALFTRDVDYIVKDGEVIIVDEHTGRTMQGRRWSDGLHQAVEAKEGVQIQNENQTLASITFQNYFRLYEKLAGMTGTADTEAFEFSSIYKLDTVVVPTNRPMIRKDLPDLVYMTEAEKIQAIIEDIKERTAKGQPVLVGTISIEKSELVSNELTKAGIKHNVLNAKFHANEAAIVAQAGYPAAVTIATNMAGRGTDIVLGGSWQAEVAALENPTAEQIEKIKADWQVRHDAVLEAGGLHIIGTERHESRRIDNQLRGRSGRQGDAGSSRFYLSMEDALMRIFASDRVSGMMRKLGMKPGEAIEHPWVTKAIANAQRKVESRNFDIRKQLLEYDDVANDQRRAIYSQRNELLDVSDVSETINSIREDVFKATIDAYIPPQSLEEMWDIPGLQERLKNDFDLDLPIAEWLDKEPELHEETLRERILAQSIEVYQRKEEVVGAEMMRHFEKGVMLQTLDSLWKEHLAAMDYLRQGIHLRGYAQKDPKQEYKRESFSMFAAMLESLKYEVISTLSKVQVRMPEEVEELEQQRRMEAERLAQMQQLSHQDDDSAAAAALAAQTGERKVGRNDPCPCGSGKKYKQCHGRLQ
Sialic acid-binding Ig-like lectin 9 (Homo sapiens), sequence (Q9Y336 whole entry): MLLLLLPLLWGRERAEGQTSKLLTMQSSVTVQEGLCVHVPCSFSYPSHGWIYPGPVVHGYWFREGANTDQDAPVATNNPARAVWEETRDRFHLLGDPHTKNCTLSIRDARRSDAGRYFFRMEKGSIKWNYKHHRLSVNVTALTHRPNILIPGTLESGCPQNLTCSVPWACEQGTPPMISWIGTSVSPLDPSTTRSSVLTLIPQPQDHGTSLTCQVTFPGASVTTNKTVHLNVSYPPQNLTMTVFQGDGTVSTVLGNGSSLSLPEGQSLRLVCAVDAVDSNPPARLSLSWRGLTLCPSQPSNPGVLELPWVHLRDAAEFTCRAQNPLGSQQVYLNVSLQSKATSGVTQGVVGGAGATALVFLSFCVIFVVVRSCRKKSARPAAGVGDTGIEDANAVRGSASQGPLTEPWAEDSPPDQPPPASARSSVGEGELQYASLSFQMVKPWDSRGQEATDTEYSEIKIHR

Regarding `CC(Cn1cccn1)NCc1csc(-c2cccs2)n1` (stereo not drawn), the Percent Effect in assay [1] was -0.415%; in assay [2], 5.41%; in assay [3], -4.5%; in [4], -7.34%; in [5], -3.93%; with Trypanosoma cruzi, -4.81%. The Percent Effect in [6] was -0.802%; in [7] it was 79.3% and 83.2% and 84%; in the assay with N/A, 52.8% and 51.5%; in the assay listed under Homo sapiens, 17.6%; in assay [8], 21.1%; in assay [9], 7.39%. Besides, the Percent Effect was 13.6% in assay [10] and -4.55% in [11].
Turning to `c1ccc(OC[C@]23COC[C@H]2CN(Cc2ccoc2)C3)nc1`, the Percent Effect in assay [1] is -3.19%; in assay [2], 10.7%; in [3] it was -2.04%; in assay [4] it was -1.7%; in [5] it was 1.05%; with Trypanosoma cruzi, 4.05%. Further, the Percent Effect in assay [6] was -57.9%; in assay [7], 12.1%; in the assay listed under Homo sapiens, -8.07%; in assay [8], -23.7%; in assay [9] it was 3.12%; in [10] it was 17.5%. Also, the Percent Effect in [11] was -6.62%.
`Fc1cnc(N2CCO[C@H]3CN(CC4CCC4)C[C@H]32)nc1`: the Percent Effect in [1] is -5.78%; in assay [2] it was 16%; in assay [3], -2.5%; in [4], -5.38%; in assay [5], 0.543%; in the assay on Trypanosoma cruzi, 1.93%. The Percent Effect in assay [6] was -59.3%; in assay [7] it was 14.5%; in the assay listed under Homo sapiens, 5.62%; in [8], -17.2%; in assay [9] it was -4.17%; in assay [10], 17.5%. Also, in assay [11], the Percent Effect was -17.8%.
As to `COCC(=O)NC(C)Cc1cccc(Br)c1` (stereo not drawn), the Percent Effect in assay [1] was -8.66%; in assay [2], 13.2%; in assay [3], -1.17%; in assay [4] it was -9.62%; in assay [5], 6.28%; in the assay with Trypanosoma cruzi, 10.3%. Moreover, the Percent Effect in [6] is -0.383%; in assay [7] it was 9.19%; in the assay listed under Homo sapiens, 12.7%; in [8], -16.5%; in [9], 7.35%; in assay [10], 19.5%. For the same molecule, in [11], the Percent Effect is -12.4%.

For the origin of these results see ChEMBL document CHEMBL3988442, “University of Dundee, Small-Polar-MMV Screening Library” (2021).
